This is a sample that favours compounds with a hit; in the whole collection about 2.3% have one here.
M1 ag – human M1 muscarinic receptor agonists, primary screen, Fluo-8 calcium fluorescence, CHO-K1 cells, HTS | Muscarinic acetylcholine receptor M1 (Homo sapiens), P11229 | CHO-K1 hM1, agonist mode; 0% DMSO, 100% acetylcholine EC100 | activation, % at 3 µM | 0.33% of 360,000 active | AID 588814, 2011;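 active means activation above the run's mean compound activation plus 3 SD, cut at about 16% in these data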;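 further: peak over basal fluorescence ratio within a 140 s kinetic read after compound addition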
Target sequence (P11229 whole entry, looked up): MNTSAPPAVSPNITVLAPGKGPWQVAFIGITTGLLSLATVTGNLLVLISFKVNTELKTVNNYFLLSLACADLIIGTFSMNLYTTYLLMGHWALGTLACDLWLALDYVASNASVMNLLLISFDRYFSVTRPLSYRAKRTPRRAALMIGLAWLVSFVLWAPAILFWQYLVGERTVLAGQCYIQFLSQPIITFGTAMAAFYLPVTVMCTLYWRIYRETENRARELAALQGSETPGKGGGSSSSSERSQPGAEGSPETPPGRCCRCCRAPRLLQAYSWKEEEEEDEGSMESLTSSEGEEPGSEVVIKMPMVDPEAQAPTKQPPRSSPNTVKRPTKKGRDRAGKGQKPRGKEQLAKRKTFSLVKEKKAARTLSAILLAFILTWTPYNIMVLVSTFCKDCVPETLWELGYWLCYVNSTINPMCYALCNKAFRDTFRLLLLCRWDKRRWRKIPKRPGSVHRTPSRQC
M1 PAM – human M1 muscarinic receptor positive allosteric modulators, primary screen, CHO-K1 cells, Fluo-8 calcium fluorescence, 1536-well; CHO-K1 hM1, ACh EC20; 0% = ACh EC20, 100% = maximal ACh; activation, % at 3 µM; 0.088% of 360,000 active; AID 588819, 2011; in the data active means activation above about 19%, passing the limit was not always enough
CHO-K1 Ca antag – M1 antagonist counterscreen hit in parental CHO-K1 cells; ATP-induced calcium, Fluo-8 fluorescence; inhibition, % at 3 µM; 0.6% of 360,000 active;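 active means inhibition above a per-plate cutoff, the plate's mean sample inhibition plus 3 SD, cut at about 24% in these data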;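 further: 0% = DMSO plus EC80 ATP and 100% = DMSO alone without ATP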
M1 PAM parental – nonselective calcium activators in parental CHO-K1 cells, primary screen, counter-screen for M1 PAM project, cell-based, Fluo-8 calcium fluorescence, full deck, 1536-well; ATP EC20; 0% at ATP EC20, 100% at ATP max; activation, % at 3 µM; 0.02% of 360,000 active;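 active means activation above the run cutoff, the mean activation of all test compounds plus 3 SD, cut at about 40% in these data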;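 further: peak over basal fluorescence ratio in a 140 s read after ATP addition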
CHRM1 antagonist – human M1 muscarinic receptor antagonists, primary screen, CHO-K1 cells, Fluo-8 calcium fluorescence, 1536-well; CHO-K1 hM1, ACh EC80 antagonist; AID 588852, 2011; Muscarinic acetylcholine receptor M1 (Homo sapiens), P11229; 1.3% of 360,000 active; inhibition, % at 3 µM;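 active means percent inhibition above its own plate's cutoff, namely the mean of that plate's compound wells plus 3 SD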;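 further: peak over basal fluorescence ratio during 140 s after agonist addition; 0% = ACh EC80 plus DMSO and 100% = DMSO alone without agonist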
M1 ag parental – counter-screen for M1 agonists: effect in parental CHO-K1 cells. Fluo-8 calcium fluorescence; scaled to maximal ATP response, vehicle zero. activation, % at 3 µM. 0.48% of 360,000 active. AID 602248, 2012; in the data active means activation above about 15%;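 further: untransfected CHO-K1 host cells lacking M1 receptor as counterscreen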
An asterisk follows results filed as active.

Results for COc1ccccc1CNC(=O)COc1ccc(S(=O)(=O)N2CCOCC2)cc1C ?
M1 ag: -4; M1 PAM: 13; CHO-K1 Ca antag: -10; M1 PAM parental: 7; CHRM1 antagonist: -10; M1 ag parental: 4

What do the screens show for `CCCCCCCCCn1ccc(=N)cc1`?
M1 ag: -8; M1 PAM: -20; CHO-K1 Ca antag: -1; M1 PAM parental: 5; CHRM1 antagonist: 40*; M1 ag parental: 1

Results for CC(C)(C)OC(=O)CNC(=O)c1[nH]cnc1C(=O)NCCCCCNC(=O)OC(C)(C)C ?
M1 ag: -1; M1 PAM: -21; CHO-K1 Ca antag: -5; M1 PAM parental: -2; CHRM1 antagonist: 30; M1 ag parental: 17*

Results for CCC1(CC)NC(=O)N(CC(=O)OCC(=O)Nc2ccc(OC(F)(F)F)cc2)C1=O ?
M1 ag: 0; M1 PAM: -3; CHO-K1 Ca antag: 7; M1 PAM parental: -20; CHRM1 antagonist: 14; M1 ag parental: 1

What do the screens show for `O=C(OC1CC2CC1[C@H]1CCCCN1C2=O)N1CCN(S(=O)(=O)c2ccccc2)CC1` (some centres undefined)?
CHO-K1 Ca antag: -8; M1 PAM parental: 7; M1 ag parental: 0

How did COC(=O)c1c(C)[nH]c(C(=O)C(C)OC(=O)c2ccco2)c1C (centres undefined) do in these assays?
M1 ag: -1; M1 PAM: 3; CHO-K1 Ca antag: -15; M1 PAM parental: 11; CHRM1 antagonist: 4; M1 ag parental: 2

How did Cc1ccc(C(NC(=O)NC(C)c2ccccc2)C(Cl)(Cl)Cl)cc1F (centres undefined) do in these assays?
M1 ag: -6; M1 PAM: -19; CHO-K1 Ca antag: 3; M1 PAM parental: 2; CHRM1 antagonist: 19; M1 ag parental: 4

How did CCc1sc(C(=O)NCCc2ccc(S(N)(=O)=O)cc2)cc1Br do in these assays?
M1 ag: -7; M1 PAM: -9; CHO-K1 Ca antag: 29*; M1 PAM parental: -12; CHRM1 antagonist: 9; M1 ag parental: 0

Source: PubChem BioAssay
